The subject of this test is MDA-MB-468. In words: phospho-S6 immunofluorescence (DAPI-normalised), per-plate z-score; higher = higher phospho-S6 signal (less pathway suppression). As to conditions: 24 h. On the procedure: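 GPCR-targeted compound library (MedChemExpress HY-L006) tested on MDA-MB-468 PTEN-null TNBC cells in 384-well plates at 0.1, 1 or 10 uM, combined with vehicle, GDC0941 450 nM or lapatinib 1 uM, for 24 h. Phospho-S6 (S240/244) immunofluorescence normalised to DAPI and expressed as a per-plate z-score; values are the mean of biological triplicates.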

Consider `CN1CCN(C2=Nc3ccccc3Oc3ccc(Cl)cc32)CC1` [Loxapine] (compound 10 µM), for which the “phospho-S6 immunofluorescence (z-score)” value is 0.6 (co-treatment: GDC0941 450 nM), -0.55 (co-treatment: lapatinib 1 uM) and 0.95 (co-treatment: vehicle).

As for `CC1CCN(CC[C@H]2CCCN2S(=O)(=O)c2cccc(O)c2)CC1` (compound 10 µM), the “phospho-S6 immunofluorescence (z-score)” value was 0.86 (co-treatment: GDC0941 450 nM), 0.2 (co-treatment: lapatinib 1 uM) and 0.48 (co-treatment: vehicle).

For `Cc1cccn2c(=O)c(-c3nnn[nH]3)cnc12` [Pemirolast (potassium)] (compound 10 µM), the “phospho-S6 immunofluorescence (z-score)” value (co-treatment: GDC0941 450 nM) is -0.3, the “phospho-S6 immunofluorescence (z-score)” value (co-treatment: lapatinib 1 uM) is -0.65 and the “phospho-S6 immunofluorescence (z-score)” value (co-treatment: vehicle) was -1.33.

In the case of `CCCCCN(CCCOC)C(=O)C(CCC(=O)O)NC(=O)c1ccc(Cl)c(Cl)c1` (configuration not stated) [Loxiglumide] (compound 10 µM), the “phospho-S6 immunofluorescence (z-score)” value runs as follows: (co-treatment: GDC0941 450 nM) 0.5; (co-treatment: lapatinib 1 uM) 0.64; (co-treatment: vehicle) 0.51.

As for `N=C(N)NCCC[C@@H](NC(=O)[C@@H]1CCCN1C(=O)[C@@H]1CSSCCC(=O)N[C@@H](Cc2ccc(O)cc2)C(=O)N[C@@H](Cc2ccccc2)C(=O)N[C@@H](CCC(N)=O)C(=O)N[C@@H](CC(N)=O)C(=O)N1)C(=O)NCC(N)=O` [Desmopressin (Acetate)] (compound 10 µM), the “phospho-S6 immunofluorescence (z-score)” value runs as follows: (co-treatment: GDC0941 450 nM) 0.16; (co-treatment: lapatinib 1 uM) -0.21; (co-treatment: vehicle) -0.41.

In the case of `CC(C)C[C@H](NC(=O)[C@@H](COC(C)(C)C)NC(=O)[C@H](Cc1ccc(O)cc1)NC(=O)[C@H](CO)NC(=O)[C@H](Cc1c[nH]c2ccccc12)NC(=O)[C@H](Cc1cnc[nH]1)NC(=O)[C@@H]1CCC(=O)N1)C(=O)N[C@@H](CCCNC(=N)N)C(=O)N1CCC[C@H]1C(=O)NNC(N)=O` [Goserelin (acetate)] (compound 10 µM), the “phospho-S6 immunofluorescence (z-score)” value runs as follows: (co-treatment: GDC0941 450 nM) -1.26; (co-treatment: lapatinib 1 uM) 0.37; (co-treatment: vehicle) 0.21.

With `CC(C)OC(=O)CCC/C=C\C[C@@H]1[C@@H](CC[C@@H](O)CCc2ccccc2)[C@H](O)C[C@@H]1O` [Latanoprost] (compound 10 µM), the “phospho-S6 immunofluorescence (z-score)” value by setting is: (co-treatment: GDC0941 450 nM) 0.61; (co-treatment: lapatinib 1 uM) -0.08; (co-treatment: vehicle) -0.18.

Regarding `CC[C@H](NC(=O)c1c(O)c(-c2ccccc2)nc2ccccc12)c1ccccc1` [Talnetant] (compound 10 µM), the “phospho-S6 immunofluorescence (z-score)” value runs as follows: (co-treatment: GDC0941 450 nM) 0.6; (co-treatment: lapatinib 1 uM) 0.47; (co-treatment: vehicle) 0.13.

On to `CCn1c2ccccc2c2cc(Nc3ccnc(NCCCN4CCOCC4)n3)ccc21` (compound 10 µM), for which the “phospho-S6 immunofluorescence (z-score)” value (co-treatment: GDC0941 450 nM) was -3.59, the “phospho-S6 immunofluorescence (z-score)” value (co-treatment: lapatinib 1 uM) is -8.74 and the “phospho-S6 immunofluorescence (z-score)” value (co-treatment: vehicle) was -10.3.

These data come from the supplement of paper PMC7411640.
